From PubChem BioAssay
AHR act = human AHR activation; P35869; AHR-responsive luciferase reporter cells, luminescence; 320,000 tested, 2.5% active; activation, % at 5 µM; in the data active = activation above about 47%;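 also: 0% = vehicle wells and 100% = reference agonist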
ADAM10 inh = inhibitors of human ADAM10; O14672; recombinant ADAM10, EDANS/DABCYL FRET peptide cleavage, 3 h; inhibition, % at 7 µM; 370,000 tested, 0.62% active; AID 720582;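 active = inhibition above a per-campaign cutoff equal to the mean of compounds falling between control-based bounds plus 3 SD, cut at about 20% in these data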;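 also: 0% = DMSO wells while the 100% control is not disclosed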
KLK7 zymogen act = activates the human kallikrein-7 zymogen; purified proKLK7, EDANS-DABCYL substrate fluorescence; 100% is mature enzyme control, 0% vehicle; AID 652039; 370,000 tested, 0.9% active; activation, % at 7 µM;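 active = activation above the mean of all tested compounds plus 3 SD, computed per campaign excluding outliers beyond control limits, cut at about 13% in these data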
Target sequence (P49862 whole entry, looked up): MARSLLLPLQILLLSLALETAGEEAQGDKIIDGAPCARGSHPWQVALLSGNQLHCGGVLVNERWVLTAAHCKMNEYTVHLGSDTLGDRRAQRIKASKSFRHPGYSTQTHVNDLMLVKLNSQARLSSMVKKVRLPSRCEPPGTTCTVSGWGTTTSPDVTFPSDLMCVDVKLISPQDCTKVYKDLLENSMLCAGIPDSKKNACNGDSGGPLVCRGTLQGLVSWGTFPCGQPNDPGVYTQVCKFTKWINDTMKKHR
rCAG RNA binder = molecules binding r(CAG) RNA repeats; r(CAG) RNA repeat, TO-PRO-1 dye displacement fluorescence; AID 651821; inhibition, % at 3 µM; 370,000 tested, 1.3% active;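 active = inhibition above the plate cutoff, the mean of all test compounds on that plate plus 3 SD, cut at about 35% in these data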;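 also: 0% = DMSO alone and 100% = 100 µM mitoxantrone as full dye displacement; higher means more dye released from RNA so lower well fluorescence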
GRIN3A LBD mod = modulates the human NR3A ligand-binding domain; Tm shift relative to glycine control, % at 25 µM; NR3A LBD differential scanning fluorimetry, Tm shift; 0% = protein alone, 100% = glycine-bound protein; 340,000 tested, 2.5% active;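 active = melting temperature shift of at least 10% of the positive control shift, at one fixed dose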
ADAM17 inh = ADAM17 inhibition, QFRET primary screen; inhibition, % at 6.95 µM; recombinant ADAM17, EDANS/DABCYL FRET peptide cleavage; 370,000 tested, 0.83% active; AID 720648;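 active = inhibition above the mean of compounds lying between control limits plus 3 SD, set per campaign, cut at about 8.5% in these data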;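 also: 0% = DMSO-only wells as the low control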
* hit, by the source's call; i = inactive; x = not tested or not shown. Only some compounds are listed: those with a hit (about 7% of all), similar ones and a draw of the others.

SMILES	AHR act	ADAM10 inh	KLK7 zymogen act	rCAG RNA binder	GRIN3A LBD mod	ADAM17 inh
CN(NC(=O)c1ccc(Cl)cc1)c1ncc(C(F)(F)F)cc1Cl	-1	-6	1	-5	1	-1
CC(=O)Nc1cccc(NC(=O)Nc2cccc(F)c2)c1	49*	-2	0	0	29*	-3
CCC(=NCCc1c(C)[nH]c2ccccc12)C1=C(O)CC(c2ccccc2)CC1=O (stereo not given)	2	-4	0	-3	16*	4
CCC1(c2ccc(F)cc2)NC(=O)N(CC(=O)Nc2cccnc2Cl)C1=O (stereo not given)	1	-5	1	-4	0	-2
Nc1c(C(=O)N/N=C/c2ccccc2Cl)oc2nc(-c3ccccc3)cc(-c3ccco3)c12	50*	-106	-2	9	3	-33
COc1ccc(C(C(=O)NC(C)(C)C)N(C(=O)CCC(=O)Nc2cc(C)on2)c2ccc(C)c(C)c2)cc1 (stereo not given)	-1	-3	0	-4	1	-2
O=C(Nc1ccccc1)Nc1csc2ccccc12	61*	7	0	12	31*	4
COc1ccc(OCCN2CCC(C(=O)NC(c3ccc(Cl)cc3)c3cnccn3)CC2)cc1 (stereo not given)	x	-2	1	-2	x	-4
COc1ccc(NC(C)=O)cc1NC(=O)c1ccc2ccccc2c1	74*	3	0	-1	-6	3
CC1(C)N([O-])C(c2ccccc2)=C[N+](=O)C1(C)C	-1	-8	0	0	681*	1
CSc1sc(C(=O)NN)c2c1C1(CCC2)SCCS1	32	8	-1	3	0	-2
O=[N+]([O-])c1cccc(/C(=N/N=C/c2ccccc2Br)C23CN4CN(CN(C4)C2)C3)c1	67*	3	1	-4	-1	0
O=C1/C(=C/c2cccc([N+](=O)[O-])c2)CCc2ccccc21	-5	4	0	-3	11*	-1
O=C(NC(=S)Nc1nc2ccccc2s1)c1cccs1	72*	-4	0	3	27*	-3
O=S(=O)(c1ccc(Cl)cc1)N1CCN(C(=S)NCC2CCCO2)CC1 (stereo not given)	1	-2	0	-5	11*	-2
Oc1ccc(-c2csc(Nc3ncccn3)n2)cc1	37	3	0	6	0	-1
Cn1cccc1-c1nc2ccc(NC(=O)c3ccc([N+](=O)[O-])cc3)cc2[nH]1	-9	7	-1	12	27*	-5
OC[C@@H]1CC[C@@H]2O[C@H](CCc3ccc(-c4ccc(F)cc4)cc3)[C@@H](n3cc(C4CC4)nn3)C[C@@H]2O1	x	2	1	8	x	4
C=CCn1c(COc2ccc(C)cc2)nnc1SCc1ccc([N+](=O)[O-])cc1	x	5	0	-1	x	3
Nc1[nH]c(C(=O)c2ccccc2)c(-c2ccccc2)c1C(=O)NCCc1c[nH]c2ccccc12	x	3	0	11	x	1
CSc1ccc(CNC(=O)C2(C)CCN2C(C)C)cc1 (stereo not given)	x	4	1	0	x	4
O=[N+]([O-])c1cc(Cl)ccc1-c1nc(-c2ccccc2)no1	44	13	0	2	0	-1
C[C@@H]1COc2cc(NCCCN3CCOCC3)ccc2S(=O)(=O)N1	x	-5	0	1	x	-3
COc1ccccc1CNC(=O)COc1cc2c(c3oc(=O)cc(C)c13)CCC(C)(C)O2	9	i	-17	-1	0	-171
Cc1ccc(Nc2ncnc(Cl)c2N)cc1	x	0	0	0	13*	-2
SMILES	AHR act	ADAM10 inh	KLK7 zymogen act	rCAG RNA binder	GRIN3A LBD mod	ADAM17 inh
Fc1cccc(Cc2c(-c3ccccc3)nc3ccc(Br)cn23)c1	x	-4	-1	11	x	-2
COc1ccc([N+](=O)[O-])cc1NC(=O)Nc1ccc(OC)c(OC)c1	13	7	0	13	-6	5
COc1cc(NC(=S)Nc2ccccn2)cc(OC)c1	74*	0	0	0	0	-2
COc1ccc(N(CC(=O)NN=C2CCN(C)CC2)S(=O)(=O)c2ccc(NC(C)=O)cc2)cc1	1	10	1	9	-2	0
Cc1c(C(=O)NCC(c2ccco2)N(C)C)oc2c(Cl)cccc12 (stereo not given)	48*	-13	0	0	2	-6
Cc1ccc(/C=C/C(=O)Nc2cccc(S(=O)(=O)N3CCOCC3)c2)o1	59*	-16	0	13	-8	-7
Fc1ccc(C2c3[nH]c4ccccc4c3CCN2Cc2ccoc2)cc1 (stereo not given)	51*	-7	3	-1	-6	-6
